Results reported in the supplement of paper PMC10981050.
Values joined by “and” are separate entries in the source; they are usually repeats but may differ in a detail not shown here. Identical values can stand only once. Counter-ions that a name gives are not always drawn.

Key:
Assay in all cases: cell viability relative to vehicle control; higher = less cytotoxic
Conditions in all cases: 10 µM
K562 = system: K562
How it was run: (§1)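 Screening covered the Selleck bioactive, kinase and epigenetic probe libraries, less identity-inconsistent compounds, on CRISPR-edited mutant clones and isogenic wild-type clones of four leukaemia lines. Cells, at 2000 per well in 50 µL medium, received a single 10 µM acoustically dispensed dose. After 48 h the supernatant was removed and CellTiter-Glo luminescence was read. Viability was analysed in Genedata Screener as percent of the on-plate vehicle control.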

MARIMO = system: MARIMO
How it was run: as §1

MOLM14 = system: MOLM14
How it was run: as §1

OCI-AML2 = system: OCI-AML2
How it was run: as §1

Row | Structure (SMILES) | cell viability (K562; SRSF2 genotype: SRSF2 P95H/wt) | cell viability (K562; SRSF2 genotype: SRSF2 wt/wt) | cell viability (MARIMO; SRSF2 genotype: SRSF2 P95H/wt) | cell viability (MARIMO; SRSF2 genotype: SRSF2 wt/wt) | cell viability (MOLM14; SRSF2 genotype: SRSF2 P95H/wt) | cell viability (MOLM14; SRSF2 genotype: SRSF2 wt/wt) | cell viability (OCI-AML2; SRSF2 genotype: P95H/wt) | cell viability (OCI-AML2; SRSF2 genotype: wt/wt)
1 | O=C(NCCCNc1nc(Nc2cccc(NC(=O)N3CCCC3)c2)ncc1I)c1cccs1 | 62.4% and 86.2% | 74.4% | 56.6% | 56.7% | 11.1% | 6.15% | 12.4% | 20.6%
2 | Nc1ncnc2c1ncn2C1CC(O)C(CO)O1 (stereo not drawn) [2'-Deoxyadenosine monohydrate] | 113% and 106% | 105% | 96.4% | 94.5% | 102% | 99.6% | 95.5% | 96.5%
3 | CS(=O)(=O)c1ccc([C@@H](O)[C@@H](CO)NC(=O)C(Cl)Cl)cc1 [Thiamphenicol (Thiophenicol)] | 86.1% and 88.3% | 87.7% | 103% | 101% | 98.5% | 96.8% | 97.3% | 91.2%
4 | CCN(CC)C(=O)C1(c2ccccc2)CC1CN (stereo not drawn) [Milnacipran HCl] | 96.3% and 102% | 96.8% | 99.6% | 106% | 102% | 105% | 106% | 108%
5 | C[C@H](C[C@H](O)[C@H]1OC1(C)C)C1=C2C[C@H](O)[C@H]3[C@@]4(C)CCC(=O)C(C)(C)[C@@H]4CC[C@]3(C)[C@@]2(C)CC1 [Alisol B] | 81.2% and 83.7% | 78.7% | 70.8% | 48.2% | 86.7% | 87.4% | 70.3% | 72.7%
6 | CC(=O)[O-].[K+] [Potassium acetate] | 100% and 97.3% | 103% | 106% | 97.5% | 96.7% | 99.6% | 111% | 93.4%
7 | CN1CCN(Cc2ccc(NC(=O)Nc3ccc(Oc4cc(NC(=O)C5CC5)ncn4)cc3)cc2C(F)(F)F)CC1 | 21.2% and 19% | 20.5% | 1.8% | 1.13% | 0.31% | 0.31% | 0.36% | 1.73%
8 | C=C[C@@H]1C[C@]1(NC(=O)[C@@H]1C[C@@H]2CN1C(=O)[C@H](C(C)(C)C)NC(=O)O[C@@H]1C[C@H]1CCCCCc1nc3ccc(OC)cc3nc1O2)C(=O)NS(=O)(=O)C1CC1 [Grazoprevir] | 96.2% and 101% | 93.4% | 115% | 123% | 111% | 105% | 116% | 115%
9 | CN1CCC(=C2c3ccccc3C=Cc3ccccc32)CC1 [Cyproheptadine hydrochloride (Periactin)] | 90.8% and 86.3% | 83% | 77.3% | 89% | 72.5% | 91.5% | 81.1% | 85%
10 | O=C(c1cc(Cc2n[nH]c(=O)c3ccccc23)ccc1F)N1CCN(C(=O)C2CC2)CC1 | 92.6% and 101% | 97.2% | 84% | 96.1% | 59.4% | 31% | 44.6% | 58%
11 | CC(C)=CCC[C@](C)(O[C@@H]1O[C@H](CO[C@@H]2O[C@H](CO)[C@@H](O)[C@H](O)[C@H]2O)[C@@H](O)[C@H](O)[C@H]1O)[C@H]1CC[C@]2(C)[C@@H]1[C@H](O)C[C@@H]1[C@@]3(C)CC[C@H](O[C@@H]4O[C@H](CO)[C@@H](O)[C@H](O)[C@H]4O)C(C)(C)[C@@H]3CC[C@]12C [Gypenoside XVII] | 112% and 100% | 109% | 108% | 103% | 110% | 106% | 106% | 106%
12 | CCC(=O)O[C@]1(C(=O)CCl)[C@@H](C)C[C@H]2[C@@H]3CCC4=CC(=O)C=C[C@]4(C)[C@@]3(F)[C@@H](O)C[C@@]21C [Clobetasol propionate] | 88.3% and 95.4% | 88.2% | 85.1% | 96.7% | 81.2% | 80.8% | 90.5% | 101%
13 | Oc1cc(O)c2c(c1)OC(c1ccc(O)c(O)c1)C(OC1(c3ccc(O)c(O)c3)Oc3cc(O)cc(O)c3C(O)C1O)C2 (stereo not drawn) [Proanthocyanidins] | 102% and 105% | 104% | 107% | 98.7% | 89.9% | 102% | 92.6% | 101%
14 | N#Cc1c(N)nc(NC2CC2)nc1N [Dicyclanil] | 96.3% and 102% | 105% | 94.5% | 105% | 104% | 102% | 107% | 99.9%
15 | O=C(c1ccc(Cl)cc1)N(Cc1ccccc1)C1CCCCC1 | 86.1% and 92.9% | 92.3% | 75.2% | 84.1% | 78.1% | 94.6% | 72.5% | 81.8%
16 | CO/N=C(\C(=O)N[C@@H]1C(=O)N2C(C(=O)[O-])=C(C[n+]3cccc4c3CCC4)CS[C@H]12)c1csc(N)n1 [Cefpirome sulfate] | 100% and 107% | 106% | 94.2% | 108% | 103% | 103% | 101% | 104%
17 | OCCN1C[C@H](O)[C@@H](O)[C@H](O)[C@H]1CO [Miglitol (Glyset)] | 98.3% and 109% | 101% | 106% | 102% | 106% | 106% | 107% | 94.9%
18 | Nc1ccc(S(=O)(=O)Nc2ncccn2)cc1 [Sulfadiazine] | 108% and 105% | 108% | 114% | 110% | 103% | 108% | 111% | 110%
19 | Cc1cc2c(F)c(Oc3ncnn4cc(OC[C@@H](C)OC(=O)[C@H](C)N)c(C)c34)ccc2[nH]1 | 89.4% and 85.9% | 82% | 93.5% | 104% | 82% | 87.4% | 78.8% | 81.5%
20 | CCN(CCO)CCCOc1ccc2c(Nc3cc(CC(=O)Nc4cccc(F)c4)[nH]n3)ncnc2c1 [Barasertib (AZD1152-HQPA)] | 70.7% and 93.2% | 81% | 73.2% | 68.2% | 13.9% | 7.61% | 29.1% | 36.6%
21 | C[C@@H]1CCO[C@H]2Cn3cc(C(=O)NCc4ccc(F)cc4F)c(=O)c(O)c3C(=O)N12 | 84.5% and 87% | 77.5% | 84.3% | 98.4% | 94.1% | 94% | 92% | 98.5%

Row | Structure (SMILES) | cell viability (K562; SRSF2 genotype: SRSF2 P95H/wt) | cell viability (K562; SRSF2 genotype: SRSF2 wt/wt) | cell viability (MARIMO; SRSF2 genotype: SRSF2 P95H/wt) | cell viability (MARIMO; SRSF2 genotype: SRSF2 wt/wt) | cell viability (MOLM14; SRSF2 genotype: SRSF2 P95H/wt) | cell viability (MOLM14; SRSF2 genotype: SRSF2 wt/wt) | cell viability (OCI-AML2; SRSF2 genotype: P95H/wt) | cell viability (OCI-AML2; SRSF2 genotype: wt/wt)
22 | CN(C(=O)CNC(=O)/C=C/c1cccc(Cl)c1)C1CCS(=O)(=O)CC1 | 35.4% and 33% | 28.4% | 103% | 104% | 105% | 86% | 101% | 104%
23 | CCOC(=O)c1c2c3c(cccc3[nH]c1=O)C(=O)c1ccccc1-2 | 95.8% and 97.2% | 90.7% | 84% | 96.1% | 90.7% | 95.8% | 92.4% | 101%
24 | C[C@]12C=CC(=O)N[C@@H]1CC[C@@H]1[C@@H]2CC[C@]2(C)[C@@H](C(=O)Nc3cc(C(F)(F)F)ccc3C(F)(F)F)CC[C@@H]12 [Dutasteride] | 94.4% and 96.6% | 95% | 102% | 94.1% | 96% | 98.3% | 101% | 94.7%
25 | O=C(O)[C@]1(Cc2cccc(Nc3nccs3)n2)CC[C@@H](Oc2cccc(Cl)c2F)CC1 | 17.3% and 19.3% | 18.6% | 66.6% | 68.2% | 27.7% | 20.6% | 17.8% | 24.8%
26 | COc1ccnc(C[S+]([O-])c2nc3cc(-n4cccc4)ccc3[nH]2)c1C (stereo not drawn) [Ilaprazole] | 90.7% and 95.4% | 92.4% | 87.3% | 105% | 99.9% | 101% | 82.5% | 97.3%
27 | CC[C@@H]1C(=O)N(C)c2cnc(Nc3ccc(C(=O)N[C@H]4CC[C@H](N5CCN(CC6CC6)CC5)CC4)cc3OC)nc2N1C(C)C [BI6727 (Volasertib)] | 3.41% and 6.94% | 9.46% | 12.2% | 16.7% | 3.23% | 0.61% | 4.52% | 11.5%
28 | O=C1NC(=O)C(c2cnc3ccccn23)=C1c1cn2c3c(cc(F)cc13)CN(C(=O)N1CCCCC1)CC2 | 56.1% and 43.4% | 71.5% | 94.4% | 103% | 86.8% | 79.5% | 118% | 119%
29 | COc1cc2oc(-c3ccccc3)cc(=O)c2c(OC)c1OC [5,6,7-Trimethoxyflavone] | 109% and 110% | 107% | 99.9% | 96.3% | 111% | 110% | 85.1% | 87.3%
30 | Cc1[nH]c2ccccc2c1C1=C(NCCc2ccc(F)cc2)C(=O)N(C)C1=O | 97% and 105% | 102% | 94.9% | 100% | 99.4% | 105% | 100% | 89.8%
31 | Cc1c[nH]c(=O)[nH]c1=O [Thymine] | 99.9% and 101% | 96.8% | 101% | 95.1% | 109% | 102% | 106% | 101%
32 | CCCN[C@H]1CCc2nc(N)sc2C1 [Pramipexole dihydrochloride] | 103% and 96.9% | 110% | 103% | 94.2% | 79.1% | 97.8% | 103% | 111%
33 | CC(C)N(CCCCOCC(=O)NS(C)(=O)=O)c1cnc(-c2ccccc2)c(-c2ccccc2)n1 [Selexipag] | 110% and 100% | 100% | 97% | 109% | 97.6% | 98.2% | 96.9% | 109%
34 | CC(=O)OCC(=O)[C@@]12N=C(C)O[C@@H]1C[C@H]1[C@@H]3CCC4=CC(=O)C=C[C@]4(C)[C@H]3[C@@H](O)C[C@@]12C [Deflazacort (Calcort)] | 98.4% and 102% | 103% | 95% | 109% | 103% | 97% | 91.4% | 114%
35 | C=CC(=O)N1CC/C(=C\c2ccc(F)c([N+](=O)[O-])c2)C(=O)/C(=C/c2ccc(F)c([N+](=O)[O-])c2)C1 | 2.41% and 0.35% | 0.44% | 0.25% | 0.39% | 0.29% | 0.29% | 0.26% | 0.35%
36 | CN(C)CCCC1(c2ccc(F)cc2)OCc2cc(C#N)ccc21 (stereo not drawn) [Citalopram HBr] | 98.3% and 92.9% | 92.5% | 94.2% | 108% | 91.5% | 101% | 90.8% | 97.9%
37 | CC(C)=CCCC(C)(O)C1CCC2(C)C1C(O)CC1C3(C)CCC(O)C(C)(C)C3C(OC3OC(CO)C(O)C(O)C3OC3OC(C)C(O)C(O)C3O)CC12C [(20S)Ginsenoside Rg2] | 102% and 108% | 98.7% | 108% | 108% | 104% | 104% | 101% | 115%
38 | O=C(Nc1cccc(C(F)(F)F)c1)Nc1cc(S(=O)(=O)NC2CC2)ccc1-c1ccsc1 | 82.6% and 92.4% | 80.2% | 94.2% | 104% | 92% | 94.4% | 86.6% | 95%
39 | COc1ccc(/C=C/c2cc(O)cc(O[C@@H]3O[C@H](CO)[C@@H](O)[C@H](O)[C@H]3O)c2)cc1O [Rhapontin] | 86.2% and 86.1% | 92.3% | 85.4% | 99.8% | 90.7% | 99.3% | 89.1% | 95.5%
40 | COc1cc(NS(=O)(=O)c2ccc(N)cc2)nc(OC)n1 [Sulphadimethoxine] | 95.8% and 87.4% | 95.9% | 91.3% | 98% | 96.7% | 91.5% | 90.4% | 91.4%
41 | CCCC(=O)OCOC(=O)C1=C(C)NC(C)=C(C(=O)OC)C1c1cccc(Cl)c1Cl (stereo not drawn) [Clevidipine Butyrate] | 102% and 105% | 104% | 100% | 107% | 104% | 109% | 107% | 108%
